For 67 compounds, inhibition results are on record in PubChem BioAssay AID2330 (Broad Institute, 2010).

Molecules are shown by their SMILES. Out of some 37,000 compounds screened, about 2,800 (7.6%) were called active. Inconclusive results (about 1%) are left out. No stated cut-off is given here; in the data, active means inhibition above about 80%; inconclusive means no clear call, values can overlap the other calls; inactive means below that. The full list was thinned out, with actives kept by preference.

The assay is described as follows: NOMO-1 AML cell viability reduction, primary screen, STK33 inhibitor project, CellTiter-Glo luminescence (AID 2330). The settings on record: NOMO-1 AML viability, 72 h, hits give high values, concentration not given here.
For orientation: inhibition means the change of the read-out against control, counted positive when it falls. In the case of `O=C(CN1C(=O)c2ccccc2S1(=O)=O)Nc1ccc(F)c(F)c1`, the inhibition was 36.7% (inactive). To `C[C@@H]1CN([C@@H](C)CO)C(=O)c2cc(NC(=O)Cc3ccccc3)ccc2O[C@@H]1CN(C)CC1CCCCC1` belongs 17.8% (inactive).

For the compound `CC(=O)Nc1ccc(S(=O)(=O)N2CCCC2C(=O)O)cc1` (configuration not stated), the inhibition is 27.5% (inactive). To `C[C@H]1CN([C@@H](C)CO)C(=O)Cc2cc(NS(=O)(=O)c3ccccc3)ccc2O[C@H]1CN(C)Cc1ccc(C(=O)Nc2ccccc2N)cc1` belongs 141% (active); to `Cc1ccc(C)c(OCC(=O)Nc2ccccc2C#N)c1`, 15.4% (inactive).

In the case of `O=[N+]([O-])c1ccc(NCCNCc2cccnc2)cc1`, the inhibition is -20% (inactive). The value for `C[C@H](CO)N1C[C@H](C)[C@@H](CN(C)C(=O)Nc2ccccc2)Oc2ccc(N(C)C)cc2C1=O` was 14.4% (inactive). Turning to `Cc1ccc(S(=O)(=O)N(C)C[C@@H]2Oc3ccc(NC(=O)Nc4ccc5c(c4)OCO5)cc3C(=O)N([C@@H](C)CO)C[C@@H]2C)cc1`, the inhibition was 45.7% (inactive). The value for `C[C@@H]1CN([C@H](C)CO)C(=O)c2cc(NC(=O)Nc3ccccc3)ccc2O[C@@H]1CN(C)Cc1ccc(Cl)c(Cl)c1` was 88.9% (active). To `CC(C)NC(=O)Nc1ccc2c(c1)CC(=O)N([C@H](C)CO)C[C@@H](C)[C@@H](CN(C)Cc1ccc(C(=O)Nc3ccccc3N)cc1)O2` belongs 60.7% (inactive).

For `O=C(O)CCCC(=O)Nc1ccc(F)cc1`, the inhibition was 13.9% (inactive). To `CCn1c2ccccc2c2nnc(SCC(=O)O)nc21` belongs 11.8% (inactive); to `Cc1nc(SCC(=O)Nc2ccc(C(=O)O)cc2)[nH]c(=O)c1C`, 24.5% (inactive). `C[C@H](CO)N1C[C@H](C)[C@H](CN(C)S(C)(=O)=O)Oc2ccc(NC(=O)Nc3ccc(F)cc3)cc2C1=O`: the inhibition is 14.7% (inactive). With `COc1ccc(C(=O)CCC(=O)Nc2cccnc2)c(OC)c1`, the inhibition is 1.52% (inactive). To `CCc1cc(C)cc(OCC(O)Cn2cnc3ccccc32)c1` (configuration not stated) belongs 50.9% (inactive); to `C[C@@H]1CN([C@H](C)CO)C(=O)c2cccc(NS(=O)(=O)c3ccc(Cl)cc3)c2O[C@@H]1CN(C)Cc1ccc(Cl)c(Cl)c1`, 33.7% (inactive).

With `O=C1NC(Cc2c[nH]c3ccccc23)C(=O)N2CCCC12` (configuration not stated), the inhibition is 14.5% (inactive). Take `Cc1ccc(S(=O)(=O)Nc2cccc3c2O[C@@H](CN(C)CC2CCCCC2)[C@H](C)CN([C@@H](C)CO)C3=O)cc1`: the inhibition is 10.5% (inactive). As for `C[C@@H]1CN([C@H](C)CO)C(=O)c2cc(NC(=O)C3CC3)ccc2O[C@@H]1CN(C)C`, the inhibition is -2.07% (inactive). `COC(=O)C(C)N(C#N)c1nc(C)nc(C)n1` (configuration not stated): the inhibition was 113% (active).

As for `COC(=O)c1c(NC(=O)c2cc(-c3ccccn3)nc3ccc(Br)cc23)sc(C(=O)N(C)C)c1C`, the inhibition was 85.7% (active). `O=C(CN(C1CCCCC1)S(=O)(=O)c1ccc(Cl)cc1)Nc1ccccc1C(F)(F)F`: the inhibition is 25.5% (inactive). The value for `C[C@H]1CN([C@@H](C)CO)C(=O)Cc2cc(NC(=O)Cc3cn(C)c4ccccc34)ccc2O[C@H]1CN(C)Cc1ccccc1` was 7.92% (inactive); that for `COc1ccc(S(=O)(=O)N(C)C[C@H]2Oc3ccc(NS(C)(=O)=O)cc3C(=O)N([C@H](C)CO)C[C@H]2C)cc1` was -0.557% (inactive); that for `C=CCn1c(SCc2nc3ccccc3[nH]2)nnc1-c1cccc(C)c1` was 1.23% (inactive). The value for `Oc1c(Cl)cc(Cl)cc1C1Nc2cc(C(F)(F)F)ccc2-n2cccc21` (configuration not stated) was 114% (active); that for `COc1cc(NC(=O)COc2ccc(Br)cc2)ccc1NC(=O)c1ccccc1Cl` was 13.7% (inactive). Regarding `C[C@H](CO)N1C[C@H](C)[C@H](CN(C)C)Oc2c(NS(=O)(=O)c3ccc(Cl)cc3)cccc2C1=O`, the inhibition is 17.7% (inactive). Turning to `N#Cc1c(SCC(=O)Nc2ccccc2)ncc2cc3ccccc3nc12`, the inhibition is 110% (active). To `Cc1noc(C)c1S(=O)(=O)Nc1ccc2c(c1)C(=O)N([C@@H](C)CO)C[C@@H](C)[C@H](CN(C)C(=O)Nc1cccc3ccccc13)O2` belongs 7.46% (inactive); to `C[C@H](CO)N1C[C@H](C)[C@H](CN(C)Cc2ccc3c(c2)OCO3)Oc2c(NS(=O)(=O)c3ccccc3)cccc2C1=O`, -8.2% (inactive).

As for `COc1ccc(-c2cc(C(F)(F)F)n3nc(C(=O)NCCCN4CCOCC4)cc3n2)cc1OC`, the inhibition was 2.66% (inactive). For the compound `O=C(CCn1cnc2ccccc2c1=O)Nc1cccc(C(F)(F)F)c1`, the inhibition was -23.9% (inactive). With `CCc1cc(C(=O)OC)c(NC(=O)CC2Sc3ccc(C(F)(F)F)cc3NC2=O)s1` (configuration not stated), the inhibition is 43.5% (inactive).

With `C[C@@H]1CN([C@H](C)CO)C(=O)c2cc(NC(=O)Nc3ccc(F)cc3)ccc2O[C@@H]1CN(C)Cc1ccc(Cl)c(Cl)c1`, the inhibition was 62.8% (inactive). Take `CNC[C@@H]1Oc2ccc(NC(=O)Nc3ccc4c(c3)OCO4)cc2C(=O)N([C@H](C)CO)C[C@@H]1C`: the inhibition was 6.4% (inactive).

In the case of `CC(C)NC(=O)Nc1cccc2c1O[C@@H](CN(C)S(=O)(=O)c1ccc(F)cc1)[C@@H](C)CN([C@H](C)CO)C2=O`, the inhibition is -7.11% (inactive).

For the compound `COc1cc([C@H]2OC[C@H]3[C@@H]2CO[C@@H]3c2cc(OC)c(O[C@@H]3O[C@H](CO)[C@@H](O)[C@H](O)[C@H]3O)c(OC)c2)cc(OC)c1O`, the inhibition is -2.62% (inactive). To `COc1ccc(CN(C)C[C@H]2Oc3ccc(NS(=O)(=O)c4ccc(Cl)cc4)cc3CC(=O)N([C@@H](C)CO)C[C@H]2C)cc1` belongs 40.8% (inactive); to `CC(C)NC(=O)Nc1ccc2c(c1)CC(=O)N([C@H](C)CO)C[C@@H](C)[C@@H](CN(C)C(=O)Nc1ccc3c(c1)OCO3)O2`, 21.8% (inactive).

Consider `Cc1noc(C)c1S(=O)(=O)Nc1ccc2c(c1)C(=O)N([C@@H](C)CO)C[C@H](C)[C@H](CN(C)Cc1ccc(C(=O)Nc3ccccc3N)cc1)O2`, for which the inhibition is 104% (active). The value for `CN1C(=O)C(Cc2ccccc2)(Cc2ccccc2)c2ccccc21` was 96.7% (active). The value for `COc1ccc(CN(C)C[C@@H]2Oc3ccc(NC(=O)Nc4cccc5ccccc45)cc3C(=O)N([C@H](C)CO)C[C@H]2C)cc1` was -6.53% (inactive); that for `Cc1ccc(NC(=O)C2C3C=CC(C3)C2C(=O)O)cc1` (configuration not stated) was -5.27% (inactive); that for `COc1ccc(N(CC(=O)Nc2ccccc2F)S(C)(=O)=O)cc1` was 40.4% (inactive).

Take `C[C@@H]1CN([C@@H](C)CO)C(=O)c2cccc(NC(=O)Nc3ccc(F)cc3)c2O[C@@H]1CN(C)Cc1ccc(C(=O)O)cc1`: the inhibition is 0.82% (inactive).

Regarding `Cn1c(=O)c2c(nc(SCC(=O)O)n2Cc2ccc(F)cc2)n(C)c1=O`, the inhibition was 17.9% (inactive).

Consider `C[C@@H]1CN([C@H](C)CO)C(=O)Cc2cc(NS(=O)(=O)c3cccs3)ccc2O[C@@H]1CN(C)Cc1ccc(C(=O)O)cc1`, for which the inhibition was -19.7% (inactive).

`COc1ccccc1CCNC(=O)c1cnccn1`: the inhibition was 4.1% (inactive).

Turning to `O=C(Cn1cc(C(=O)C2CC2)c2ccccc21)Nc1ccccc1Cl`, the inhibition was 3.17% (inactive). In the case of `C[C@@H]1CN([C@H](C)CO)C(=O)Cc2cc(NC(=O)CCCN(C)C)ccc2O[C@@H]1CN(C)Cc1ccc(Oc2ccccc2)cc1`, the inhibition was 19.5% (inactive). The value for `C[C@H](CO)N1C[C@H](C)[C@@H](CN(C)Cc2ccc(C(=O)Nc3ccccc3N)cc2)Oc2c(NC(=O)C3CC3)cccc2C1=O` was 106% (active); that for `COc1ccc(NC(=O)Nc2nn(Cc3ccc(Cl)cc3Cl)cc2Br)cc1OC` was 39.9% (inactive); that for `CNC[C@H]1Oc2c(NC(=O)C3CC3)cccc2C(=O)N([C@@H](C)CO)C[C@@H]1C` was 15.2% (inactive). To `Nc1nnc(SCCN2C(=O)c3ccccc3S2(=O)=O)s1` belongs 32.8% (inactive); to `COc1ccc(CCCOC(Cn2ccnc2)c2ccc(OC)cc2)cc1` (configuration not stated), 114% (active). Take `C[C@@H]1CN([C@H](C)CO)C(=O)c2cccc(NS(C)(=O)=O)c2O[C@@H]1CN(C)C(=O)Nc1cccc2ccccc12`: the inhibition is -9.1% (inactive). The value for `Cc1ccc(S(=O)(=O)N(C)C[C@@H]2Oc3ccc(NC(=O)Cc4ccccc4)cc3CC(=O)N([C@H](C)CO)C[C@H]2C)cc1` was 53.4% (inactive); that for `COc1ccc(CN(C)C[C@H]2Oc3c(NS(=O)(=O)c4ccc(Cl)cc4)cccc3C(=O)N([C@H](C)CO)C[C@@H]2C)cc1` was -1.33% (inactive). As for `C[C@H]1CN([C@@H](C)CO)C(=O)Cc2cc(NS(=O)(=O)c3cccs3)ccc2O[C@@H]1CN(C)Cc1ccc(Oc2ccccc2)cc1`, the inhibition was 78.4% (inactive). To `COc1ccc(C[C@H]2COC(=O)[C@@H]2Cc2ccc(O[C@@H]3O[C@H](CO)[C@@H](O)[C@H](O)[C@H]3O)c(OC)c2)cc1OC` belongs 88.7% (active). The value for `COc1cc(C2c3c(cc(OC)c(O)c3OC)CC(CO[C@@H]3O[C@H](CO)[C@@H](O)[C@H](O)[C@H]3O)C2CO)cc(OC)c1O` (some centres not stated) was -1.41% (inactive). `NC(=O)CSc1oc(-c2cccs2)nc1S(=O)(=O)c1ccccc1`: the inhibition was 11.4% (inactive). For `COC(=O)c1ccccc1NC(=O)CNS(=O)(=O)c1cc(Cl)ccc1Cl`, the inhibition is -6.45% (inactive).

For the compound `O=C(CSc1nnc(-c2ccccc2)n1-c1ccc(Cl)cc1)Nc1ccc(Cl)cc1`, the inhibition was 83.3% (active).

For `COc1ccc(NC(=O)Nc2ccc3c(c2)C(=O)N([C@H](C)CO)C[C@H](C)[C@H](CN(C)C(=O)Nc2c(C)noc2C)OCCCC[C@@H](C)O3)cc1`, the inhibition was -10.5% (inactive).
